Experimental data as given in PubChem BioAssay (NCI).
About 83,000 compounds went through this panel and 20% of them were active in at least one assay; those are over-represented in the sample as a whole.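 Single-concentration screen, 48 h exposure, 96-well plates. Endpoint: percent growth. Below 10 = active.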 Activity calls are given as the source filed them.

Assays:
Test in all cases: NCI-60 one-dose screen, 48 h (100 = growth as untreated, 0 = no growth, -100 = all killed)
NCI-H460 lung = conditions: 10 µM unless noted
786-0 renal = conditions: 10 µM unless noted
DU-145 prostate = conditions: 10 µM unless noted
SF-268 CNS = conditions: 10 µM unless noted
SF-539 CNS = conditions: 10 µM unless noted
M14 melanoma = conditions: 10 µM unless noted
HCT-15 colon = conditions: 10 µM
SNB-75 CNS = conditions: 10 µM unless noted
PC-3 prostate = conditions: 10 µM unless noted
UACC-62 melanoma = conditions: 10 µM unless noted
SK-MEL-28 melanoma = conditions: 10 µM unless noted
SN12C renal = conditions: 10 µM unless noted
TK-10 renal = conditions: 10 µM unless noted
HL-60(TB) leukemia = conditions: 10 µM unless noted
OVCAR-8 ovarian = conditions: 10 µM unless noted
NCI/ADR-RES ovarian = conditions: 10 µM unless noted
SW-620 colon = conditions: 10 µM unless noted
MCF7 breast = conditions: 10 µM unless noted
HCT-116 colon = conditions: 10 µM unless noted
KM12 colon = conditions: 10 µM unless noted

| SMILES | growth (NCI-H460 lung) | growth (786-0 renal) | growth (DU-145 prostate) | growth (SF-268 CNS) | growth (SF-539 CNS) | growth (M14 melanoma) | growth (HCT-15 colon) | growth (SNB-75 CNS) | growth (PC-3 prostate) | growth (UACC-62 melanoma) | growth (SK-MEL-28 melanoma) | growth (SN12C renal) | growth (TK-10 renal) | growth (HL-60(TB) leukemia) | growth (OVCAR-8 ovarian) | growth (NCI/ADR-RES ovarian) | growth (SW-620 colon) | growth (MCF7 breast) | growth (HCT-116 colon) | growth (KM12 colon) |
| --- | --- | --- | --- | --- | --- | --- | --- | --- | --- | --- | --- | --- | --- | --- | --- | --- | --- | --- | --- | --- |
| CC1(C)N=C(N)N=C(N)N1c1ccc(OCCCCOc2ccc(S(=O)(=O)F)cc2)c(Cl)c1 | 4.24% (active) | 20.6% (inactive) | 24.6% (inactive) | 17.9% (inactive) | 12.2% (inactive) | 19% (inactive) | 32.8% (inactive) | 38.3% (inactive) | 5.85% (active) | 17.2% (inactive) | 31.3% (inactive) | 17.4% (inactive) | 11.3% (inactive) | 19.3% (inactive) | 13.5% (inactive) | 103% (inactive) | 13% (inactive) | 9.19% (active) | 11.2% (inactive) | 9.69% (active) |
| NC(=O)C(Cl)Cl | 100% (inactive) | 107% (inactive) | 108% (inactive) | 102% (inactive) | 107% (inactive) | 112% (inactive) | 97.6% (inactive) | 96.4% (inactive) | 97.5% (inactive) | 105% (inactive) | 112% (inactive) | 104% (inactive) | 98.7% (inactive) | 80.8% (inactive) | 99.9% (inactive) | 114% (inactive) | 113% (inactive) | 92.8% (inactive) | 107% (inactive) | 110% (inactive) |
| n1nc(-c2nonc2-c2nn[nH]n2)n[nH]1 | 109% (inactive) | 99% (inactive) | 103% (inactive) | 122% (inactive) | 115% (inactive) | 115% (inactive) | 106% (inactive) | 106% (inactive) | 102% (inactive) | 107% (inactive) | 106% (inactive) | 102% (inactive) | 110% (inactive) | 105% (inactive) | 109% (inactive) | 104% (inactive) | 107% (inactive) | 101% (inactive) | 106% (inactive) | 118% (inactive) |
| CNc1ccc(C(=O)CC(O)CCC(C)C2OC(=O)CC(O)CC(=O)CC(O)CC(O)CC(O)CC(O)CC3(O)CC(O)C(C(=O)OC)C(CC(O[C@@H]4O[C@H](C)[C@@H](O)[C@H](N)[C@@H]4O)/C=C/C=C/C=C/C=C/C=C/C=C/C=C/C2C)O3)cc1 (some centres not stated) | 3.55% (active) | -20.1% (active) | -75.3% (active) | -5.42% (active) | 72.4% (inactive) | -47.5% (active) | 41.8% (inactive) | 42.6% (inactive) | 15% (inactive) | 3.05% (active) | -89.1% (active) | -81.3% (active) | -47.6% (active) |  | -22.3% (active) | -35.9% (active) | 37% (inactive) | 8.58% (active) | -16.4% (active) | 7.61% (active) |
| C#CC1(O)CCC2(C)C(CCC3C4CCC(=O)C4(C)CCC32)C1 (configuration not stated) | 102% (inactive) | 97.4% (inactive) | 109% (inactive) | 97.9% (inactive) | 97.2% (inactive) | 102% (inactive) | 97.5% (inactive) | 84.4% (inactive) | 90.9% (inactive) | 88.7% (inactive) | 105% (inactive) | 101% (inactive) | 91.7% (inactive) | 93.5% (inactive) | 97.6% (inactive) | 96.4% (inactive) | 103% (inactive) | 104% (inactive) | 92.3% (inactive) | 102% (inactive) |
| CC[C@@H](C)/C=C(C)/C=C/C(=O)c1c(O)c(-c2ccc(O)cc2)cn(O)c1=O | 1% (active) | 0.309% (active) | 15.5% (inactive) | -0.607% (active) | 5.1% (active) | -1.25% (active) | 30.7% (inactive) | 2.38% (active) | 37.7% (inactive) | -31.6% (active) | 34.7% (inactive) | 13.6% (inactive) |  |  | 4.95% (active) | 1.53% (active) | 20.2% (inactive) | 15.4% (inactive) | 16.7% (inactive) | 23.5% (inactive) |
| C/C(=N/OC(=O)N(C)C)c1ccc(Cl)cc1Cl | 104% (inactive) | 100% (inactive) | 109% (inactive) | 103% (inactive) | 95.9% (inactive) | 106% (inactive) | 105% (inactive) | 79.2% (inactive) | 118% (inactive) | 98.7% (inactive) | 110% (inactive) | 96.8% (inactive) | 88.5% (inactive) |  | 106% (inactive) | 96.7% (inactive) | 106% (inactive) | 95% (inactive) | 99.1% (inactive) | 108% (inactive) |
| Cc1ccccc1O | 117% (inactive) | 105% (inactive) | 120% (inactive) | 109% (inactive) | 104% (inactive) | 101% (inactive) | 106% (inactive) |  | 96.4% (inactive) | 107% (inactive) | 111% (inactive) | 105% (inactive) | 115% (inactive) | 110% (inactive) | 103% (inactive) | 100% (inactive) | 112% (inactive) | 119% (inactive) | 103% (inactive) | 106% (inactive) |
| COc1ccc(NP2(=O)OCC(C)(N)CO2)cc1 (configuration not stated) | 108% (inactive) | 101% (inactive) | 102% (inactive) | 96.2% (inactive) | 100% (inactive) | 101% (inactive) | 89.3% (inactive) | 95.7% (inactive) | 84.5% (inactive) | 99.9% (inactive) | 114% (inactive) | 105% (inactive) | 93.2% (inactive) | 95% (inactive) | 101% (inactive) | 98.2% (inactive) | 105% (inactive) | 99.6% (inactive) | 98.8% (inactive) | 91.8% (inactive) |
| C[C@]12C[C@H](O)[C@H]3[C@@H](CCC4=CC(=O)CC[C@@]43C)[C@@H]1CC[C@@H]2O | 108% (inactive) | 107% (inactive) | 112% (inactive) | 105% (inactive) | 99% (inactive) | 98.4% (inactive) | 100% (inactive) | 85.7% (inactive) | 95.3% (inactive) | 98.5% (inactive) | 106% (inactive) | 101% (inactive) |  | 105% (inactive) | 114% (inactive) | 104% (inactive) | 107% (inactive) | 103% (inactive) | 101% (inactive) | 105% (inactive) |
| CCCCOC(=O)c1ccccc1C(=O)O.CCCCOC(=O)c1ccccc1C(=O)O.[Cu+2] | 109% (inactive) | 106% (inactive) | 113% (inactive) | 120% (inactive) | 111% (inactive) | 101% (inactive) | 112% (inactive) | 104% (inactive) | 111% (inactive) | 111% (inactive) | 111% (inactive) | 113% (inactive) | 107% (inactive) | 89.6% (inactive) | 108% (inactive) | 111% (inactive) | 98.8% (inactive) |  | 102% (inactive) | 105% (inactive) |
| C=C=[CH][Sn]([c]1ccccc1)([c]1ccccc1)[c]1ccccc1 | -78.8% (active) | -81.2% (active) | -91.1% (active) | -69% (active) | -29.9% (active) | -66.1% (active) | -48.6% (active) | 14.2% (inactive) | -50.5% (active) | -62.3% (active) | -56.8% (active) | -73.5% (active) | -74.7% (active) |  | -30% (active) |  | -74.8% (active) | -52.5% (active) | -97.4% (active) | -84.8% (active) |
| CCC(C)(C)O | 104% (inactive) | 114% (inactive) | 115% (inactive) | 99.1% (inactive) | 108% (inactive) | 107% (inactive) | 99.9% (inactive) | 92.1% (inactive) | 100% (inactive) | 98.5% (inactive) | 108% (inactive) | 98.8% (inactive) |  | 86.4% (inactive) | 108% (inactive) | 110% (inactive) | 99.9% (inactive) | 97.6% (inactive) | 111% (inactive) | 105% (inactive) |
| Oc1c(Br)cc(Br)cc1Br.[Cu+2] | 103% (inactive) | 115% (inactive) | 108% (inactive) | 105% (inactive) | 107% (inactive) | 103% (inactive) | 108% (inactive) | 98.7% (inactive) | 103% (inactive) | 109% (inactive) | 101% (inactive) | 110% (inactive) | 117% (inactive) | 87.9% (inactive) | 103% (inactive) | 105% (inactive) | 99.2% (inactive) | 101% (inactive) | 98.4% (inactive) | 98.1% (inactive) |
| COc1ccc2c(c1)NC1=C(C(=O)OC1)C2c1cc(OC)c(OC)c(OC)c1 (configuration not stated) | 4.55% (active) | 18.8% (inactive) | -24.7% (active) | 22.6% (inactive) | -4.41% (active) | 6.44% (active) | 15.3% (inactive) | 45.7% (inactive) | 20.6% (inactive) | 44.7% (inactive) | 66.2% (inactive) | 23.1% (inactive) |  | -31.3% (active) | 15.2% (inactive) | -34.5% (active) | 17.9% (inactive) | 9.07% (active) | 5.07% (active) | -4.06% (active) |
| C[CH2][Sn]([CH2]C)([CH2]C)[NH]S(=O)(=O)c1ccc(C)cc1 | 107% (inactive) | 109% (inactive) | 113% (inactive) | 108% (inactive) |  | 108% (inactive) | 96.5% (inactive) | 94.6% (inactive) | 111% (inactive) | 100% (inactive) | 111% (inactive) | 106% (inactive) | 109% (inactive) | 104% (inactive) | 104% (inactive) | 104% (inactive) | 101% (inactive) | 103% (inactive) | 106% (inactive) | 105% (inactive) |
| Nc1nc(N)c(-c2ccc(Cl)c(Cl)c2)c(/C=C/c2ccc(S(=O)(=O)F)cc2)n1 | 77% (inactive) | 76.9% (inactive) | 96.7% (inactive) | 97.4% (inactive) | 80.1% (inactive) | 89.4% (inactive) | 77.9% (inactive) | 78.4% (inactive) | 65% (inactive) | 79.1% (inactive) | 98.1% (inactive) | 93.1% (inactive) | 86.8% (inactive) | 91.9% (inactive) | 81.6% (inactive) | 105% (inactive) | 78.5% (inactive) |  | 77.7% (inactive) | 86.8% (inactive) |
